D2 ag-1 = activates the human D2 dopamine receptor | P14416 | HEK293 T-REx D2 cells, calcium flux agonist mode | activation, % at 2 µM | 0.53% of 340,000 active | AID 485358;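 active = activation over 3 SD above normal in the single-dose calcium agonist read, cut at about 30% in these data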; note: 0% is about no effect
Target sequence (P14416 whole entry, looked up): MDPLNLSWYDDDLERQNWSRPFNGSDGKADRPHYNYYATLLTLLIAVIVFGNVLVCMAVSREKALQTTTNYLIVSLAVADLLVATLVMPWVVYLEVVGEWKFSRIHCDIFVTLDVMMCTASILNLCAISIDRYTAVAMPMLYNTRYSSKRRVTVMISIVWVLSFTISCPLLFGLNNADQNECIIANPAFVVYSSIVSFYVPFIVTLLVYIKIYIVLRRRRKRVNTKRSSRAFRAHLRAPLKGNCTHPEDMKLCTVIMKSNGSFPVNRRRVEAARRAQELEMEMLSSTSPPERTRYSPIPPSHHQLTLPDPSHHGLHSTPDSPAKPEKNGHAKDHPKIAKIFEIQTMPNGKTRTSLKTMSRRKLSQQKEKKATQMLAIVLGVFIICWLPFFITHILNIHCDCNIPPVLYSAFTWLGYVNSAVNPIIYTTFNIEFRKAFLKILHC
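Calcium-flux readout, 1 cycle/sec over 180 s following compound pin transfer, in inducible HEK293 Trex D2 cells (force-coupled); dopamine controls included. Positive calcium responses during this window marked compounds as potential agonists.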
D2 antagonist = D2 dopamine receptor (human) antagonism; inhibition, % at 10 µM; AID 485344; HEK293 TREx D2 cells, calcium flux, dopamine EC80; 2% of 340,000 active; in the data active = inhibition above about 30%; inactive = below that, where a call was filed; note: 0% is about no effect
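Compounds are added to dye-loaded, induced HEK293 T-REx cells coupled to calcium release via D2; after a 3 min kinetic read an EC80 dopamine stimulus is given and fluorescence is recorded for 3 more min.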
D2 PAM-1 = positive allosteric modulators of human D2 dopamine receptor | P14416 | DiscoveRx D2 beta-arrestin cells, luminescence, 90 min; 100% = 57 uM dopamine signal | potentiation, % (test concentration not listed) | 0.23% of 360,000 active | AID 624464; in the data active = potentiation above about 50%; inconclusive = mostly about 30% to 49%
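PathHunter D2 cells, attached overnight at 37 deg C, received compound in DMSO plus dopamine at EC20 (50 nM final) for 90 min at 37 deg C. Beta-arrestin recruitment was read as luminescence after 1 h with detection reagent at ambient temperature.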
D2 ag-2 = agonists of human D2 dopamine receptor (beta-arrestin) | DiscoveRx PathHunter D2 beta-arrestin, luminescence, 90 min; 100% = 57 uM dopamine signal | P14416 | activation, % (no concentration beside the values) | 0.084% of 360,000 active; in the data active = activation above about 40%; inconclusive = between about 15% and that limit
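Agonist mode: compounds alone added to overnight-plated D2 PathHunter cells for 90 min at 37 C, with 57 uM final dopamine (EC100) defining full response. Beta-arrestin recruitment detected by chemiluminescent reagent, read after 1 h at ambient temperature.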
D2 PAM-2 = positively modulates the human D2 dopamine receptor allosterically; HEK293 T-REx D2, calcium flux, EC20 dopamine potentiation; 0.34% of 340,000 active; P14416; potentiation, % at 10 µM;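 active = potentiation over 3 SD above the plate norm, cut at about 30% in these data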; note: 0% is about no effect
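Primary screen. Calcium kinetics in induced HEK293 T-REx D2 cells: compound pre-addition 180 s, EC20 dopamine, 180 s more.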
* = called active by the depositor. In the library only some 2.4% were active in any assay of this set; here they are far more common.

`c1ccc(CNc2nc3ccccc3n3cnnc23)cc1` gave D2 ag-1 0.4, D2 antagonist -2.9, D2 PAM-1 -3.3, D2 ag-2 -2.0 and D2 PAM-2 41.2*.
For COc1cccc(NC(=O)c2ccc3nc(Cc4ccccc4)oc3c2)c1 the results were D2 ag-1 0.3 and D2 PAM-2 -4.1.
CCc1ccc(NC(=O)C(=O)NCCN2CCN(C(=O)c3ccc(OC)cc3)CC2)cc1 was read as D2 PAM-1 -16.8 and D2 ag-2 -2.8.
`COc1ccccc1/C=C/CN1CCC(n2nccc2NC(=O)CCc2ccccc2)CC1` gave D2 ag-1 0.0, D2 antagonist 35.3*, D2 PAM-1 -12.7, D2 ag-2 -5.8 and D2 PAM-2 0.5.
For Cc1onc(-c2ccccc2)c1C(=O)N(CC(C)C)c1c(N)n(CC(C)C)c(=O)[nH]c1=O the results were D2 PAM-1 -4.1, D2 ag-2 -2.3 and D2 PAM-2 30.1*.
Screening Cc1ccc(NC(=O)[C@H](NC(=O)[C@@H]2Cc3ccccc3CN2)c2ccccc2)cc1 returned D2 ag-1 0.9, D2 antagonist -5.8, D2 PAM-1 -33.0, D2 ag-2 0.0 and D2 PAM-2 -23.9.
`Cc1ccc(NC(=O)CCn2c(=O)[nH]c3ccsc3c2=O)cc1` gave D2 ag-1 0.1, D2 antagonist 11.1, D2 PAM-1 2.8, D2 ag-2 -2.8 and D2 PAM-2 16.5.
`COc1cccc(NC(=O)CSc2nc(=O)n(Cc3cccnc3)c3c2CCC3)c1` gave D2 ag-1 1.0 and D2 PAM-2 -8.2.
`Cc1cccc(N(CC(=O)N2CCCC2)S(=O)(=O)c2ccccc2)c1` gave D2 PAM-1 2.0 and D2 ag-2 -0.8.
C=CCn1c(SCC(=O)Nc2ncc(Cc3ccc(Br)cc3)s2)nnc1-c1ccncc1 was read as D2 ag-1 0.4, D2 antagonist 16.3, D2 PAM-1 -8.1, D2 ag-2 4.1 and D2 PAM-2 32.4*.
For CC1CCC/C(=C\Nc2ccc(O)cc2)C1=O (centres undefined) the results were D2 ag-1 0.2, D2 antagonist 5.9, D2 PAM-1 53.9*, D2 ag-2 13.0 and D2 PAM-2 9.6.
CCOC(=O)C(C(=O)OCC)c1cc(Br)c2noc3c2c1C(=O)c1ccccc1-3 was read as D2 ag-1 1.3, D2 antagonist 1.5, D2 PAM-1 91.3*, D2 ag-2 9.6 and D2 PAM-2 3.8.
For CN1CCN(C(=S)c2ccc(-c3cccc([N+](=O)[O-])c3)o2)CC1 the results were D2 ag-1 -1.0, D2 antagonist -0.5, D2 PAM-1 -12.4, D2 ag-2 -2.3 and D2 PAM-2 -0.3.
O=C(ONC1=NCCCCC1)c1cccc([N+](=O)[O-])c1 was read as D2 ag-1 0.0, D2 antagonist -4.6, D2 PAM-1 54.7*, D2 ag-2 8.2 and D2 PAM-2 0.5.
`O=C(Nc1nc2n(n1)C(c1ccc(F)cc1)C=C(c1ccc(Cl)cc1)N2)c1ccc([N+](=O)[O-])cc1` (centres undefined) gave D2 PAM-2 -1.3.
For Oc1ccc(C2=NN(c3ccccc3)C(c3ccc(F)cc3)C2)cc1 (centres undefined) the results were D2 ag-1 0.7, D2 antagonist 32.9*, D2 PAM-1 -0.5, D2 ag-2 4.9 and D2 PAM-2 3.9.
For Cc1cccc(C)c1OCc1n[nH]c(=S)n1N the results were D2 ag-1 1.7, D2 antagonist 43.2*, D2 PAM-1 -20.8, D2 ag-2 14.4 and D2 PAM-2 -5.0.
For CCCCN1C2CCCC1CC(NC(=O)c1cccc(Cl)c1)C2 (centres undefined) the results were D2 ag-1 -0.3, D2 antagonist 30.8*, D2 PAM-1 -29.9, D2 ag-2 -3.4 and D2 PAM-2 -23.9.
`CCSC1=NC2(CCN(C(=O)NC3CCCCC3)CC2)N=C1c1ccc(Cl)cc1` gave D2 ag-1 1.2 and D2 PAM-2 5.5.
Screening COc1ccc(-n2nc(C(=O)NCC(=O)NCCc3ccc(OC)c(OC)c3)c3ccccc3c2=O)cc1Cl returned D2 ag-1 1.3, D2 antagonist -21.0, D2 PAM-1 23.3, D2 ag-2 inconclusive and D2 PAM-2 55.1*.
O=C(CN1CCC(C(=O)c2ccc(F)cc2)CC1)Nc1ccc(F)cc1 was read as D2 ag-1 -0.4, D2 antagonist 9.8, D2 PAM-1 -33.7, D2 ag-2 -2.0 and D2 PAM-2 -25.4.
For COc1ccccc1Nc1nc(-c2sc(N)nc2C)cs1 the results were D2 ag-1 -0.5, D2 antagonist 37.7*, D2 PAM-1 -17.1, D2 ag-2 0.9 and D2 PAM-2 7.9.
Screening C/C=C(\C)CN1CCN(c2cc(C)ccc2C)CC1 returned D2 ag-1 0.1, D2 antagonist -3.1, D2 PAM-1 -20.5, D2 ag-2 2.6 and D2 PAM-2 10.7.
O=c1c2c([N+](=O)[O-])cc([N+](=O)[O-])cc2sn1Cc1ccccc1 was read as D2 PAM-1 8.3 and D2 ag-2 -7.3.
For CCN(CCCNC(=O)c1cc2c(=O)[nH]c3ccc(C)cc3c2s1)c1ccc(C)cc1 the results were D2 ag-1 0.6 and D2 PAM-2 -0.1.
Screening CCOc1ccc(C(=O)Nc2ccccc2C(=O)OCc2cc(=O)n3nc(C4CC4)sc3n2)cc1 returned D2 ag-1 -0.6 and D2 PAM-2 -0.4.
For COc1cc(C(=O)NCC(=O)N/N=C/c2ccc(-c3cccc([N+](=O)[O-])c3)o2)cc(OC)c1OC the results were D2 ag-1 -1.2, D2 antagonist 50.1*, D2 PAM-1 -11.7, D2 ag-2 -5.9 and D2 PAM-2 -23.7.
CCN(CC)c1ccc2c(C)c(Cl)c(=O)oc2c1 was read as D2 ag-1 -0.3, D2 antagonist -5.5, D2 PAM-1 -3.1, D2 ag-2 7.1 and D2 PAM-2 8.2.
`O=C(CNC(=O)C12CC3CC(CC(C3)C1)C2)N/N=C\c1ccco1` gave D2 ag-1 0.1, D2 antagonist 1.3, D2 PAM-1 79.7*, D2 ag-2 -0.4 and D2 PAM-2 -6.0.
For COc1cc(-c2coc3c(C(=O)NCc4ccc(OC)c(OC)c4)cccc23)ccc1O the results were D2 PAM-1 -7.4 and D2 ag-2 67.8*.
For COC(=O)C1=C(C)NC2=C(C1c1ccc(O)cc1)S(=O)(=O)c1ccccc12 (centres undefined) the results were D2 ag-1 0.2, D2 antagonist -3.8, D2 PAM-1 -12.8, D2 ag-2 -5.4 and D2 PAM-2 -15.9.
O=C(Oc1ccc(-c2nnco2)cc1)N1CCCCC1 was read as D2 ag-1 0.9, D2 antagonist 15.7, D2 PAM-1 -9.2, D2 ag-2 -2.1 and D2 PAM-2 34.5*.

Screens as filed in PubChem BioAssay.
